Results reported in PubChem BioAssay (NCI).
This is part of a sample that, as a whole, favours compounds with a hit. Of some 83,000 tested, about 20% had one in any assay.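 For each line, cells grew in 96-well plates with the test compound present at a single concentration for 48 hours.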 A number with no mark means an inactive call. Active and inactive are the calls of the source. The calls were made as follows: active = growth percent below 10; inactive = the rest.

What was measured:
Experiment in all cases: NCI-60 one-dose screen, 48 h (100 = growth as untreated, 0 = no growth, -100 = all killed)
Details in all cases: 10 µM unless noted
T-47D breast = tested on: T-47D breast
BT-549 breast = tested on: BT-549 breast
MDA-MB-435 melanoma = tested on: MDA-MB-435 melanoma
SW-620 colon = tested on: SW-620 colon
MCF7 breast = tested on: MCF7 breast
HCT-116 colon = tested on: HCT-116 colon
HCC-2998 colon = tested on: HCC-2998 colon
KM12 colon = tested on: KM12 colon

| Compound | growth (T-47D breast) | growth (BT-549 breast) | growth (MDA-MB-435 melanoma) | growth (SW-620 colon) | growth (MCF7 breast) | growth (HCT-116 colon) | growth (HCC-2998 colon) | growth (KM12 colon) |
| --- | --- | --- | --- | --- | --- | --- | --- | --- |
| CN(C)CCCC1(c2ccc(F)cc2)OCc2cc(-c3csc4ccccc34)ccc21 (stereo not given) | 26.4% | 84.2% | -91.4% (active) | -82.4% (active) | -62.5% (active) | -44.2% (active) | -82.9% (active) | -83.2% (active) |
| C=C1C(=O)O[C@H]2[C@H]1CC/C(COC(=O)/C=C\C(=O)NCc1ccc(Cn3c(=O)sn(CCCCl)c3=O)cc1)=C\CC[C@@]1(C)O[C@@H]21 | 61.5% | 88.2% | 52.8% | 22.1% | 41.8% |  | 100% | 99.4% |
| Cc1ccc(O)c(NC(=O)c2cccc(Nc3ccnc(C(F)(F)F)c3)c2)c1 | 21% | 57.9% | 60.2% | 90.8% | 40.7% |  | 74.3% | 75.9% |
| O=C1/C(=C/c2c[nH]c(=O)[nH]c2=O)SC(=S)N1Cc1ccccc1 | 108% | 107% | 100% | 98.7% | 89.4% |  | 101% | 101% |
| CN1c2ccccc2S(=O)(=O)n2c(SCC(=O)Nc3nc4ccc(F)cc4s3)nnc21 | 112% | 122% | 117% | 107% | 88.2% |  | 128% | 97.7% |
| CCN(CCNc1ccc(C)c2sc3cc(Cl)ccc3c(=O)c12)CC(C)(C)O | 69.5% | 84.9% | 35.2% | 82.2% | 58.5% |  | 39.6% | 40.5% |
| COc1cc2c(cc1OCCCN1CCN(C(=S)SCCC(C#N)(c3ccccc3)c3ccccc3)CC1)N=C[C@@H]1CCCN1C2=O | -50.5% (active) | -89.7% (active) | -15.2% (active) | -100% (active) | -86.1% (active) |  | -86.8% (active) | -75.1% (active) |
| C#COc1cccc(Nc2ncnc3cc(NC(=O)[C@H](C)Cl)ccc23)c1 | 6.76% [6.25 µM] (active) | 9.94% [6.25 µM] (active) | -25.1% [6.25 µM] (active) | 14.5% [6.25 µM] | 11.3% [6.25 µM] |  | 5.81% [6.25 µM] (active) | 17.8% [6.25 µM] |
| COC(=O)/C=C1/SC(=Nc2ccc(F)cc2)N(CCc2c[nH]c3ccc(O)cc23)C1=O | 23.7% | 8.93% (active) | 25.4% | 53.7% | 17% | 23.1% | 45.9% | 38.3% |
| Cc1ccc(NC(=O)c2sc3nc(C)c(C(O)c4ccccc4)cc3c2N)cc1 (stereo not given) | 42.3% | 61.6% | -13.1% (active) | 23.1% | 19.2% | 13.7% | 12.1% | 16.8% |
| CCN(CC)C(=O)CC1=C(C)/C(=C/c2[nH]c(-c3ccc[nH]3)cc2OC)N=C1C | 33.4% | 21.4% | 17.2% | 15.2% | 19.3% |  | 30.4% | 13.9% |
| Nc1ccc(-c2ccncc2)cc1NC(=O)N1CCCC1 | 81.9% | 104% | 96.3% | 98.2% | 87% |  | 94.4% | 94.6% |
| CN(C)CCC(CCN(C)C)(C(=O)O)c1ccccc1 | 104% | 96.5% | 106% | 110% | 94.1% |  | 101% | 102% |
| Cc1ccc(Cc2cnc(NC(=O)/C=C/c3ccc(C)o3)s2)cc1 | 35.5% | 72.3% | -52.5% (active) | 22.7% | 12.3% | 27.7% | 65.2% | 16.5% |
| Brc1ccc(Nc2nc(Nc3cnc4ccccc4c3)c3[nH]cnc3n2)cc1 | 52.8% | 48.6% | 96.3% |  | 58% | 55% | 103% | 88.8% |
| COc1cc(O)c2c(=O)c3c(CC=C(C)C)cc(OC)c(O)c3oc2c1 | 45.9% | 33.2% | -3.84% (active) |  | 23% | 11.8% | 53.4% | 23.2% |
| COC1C(O)CC(OC2CC(OC3CC(O[C@@H]4C(=O)c5c(cc6cc(OC7CC(OC8CC(O)C(O)C(C)O8)C(O)C(C)O7)c(C)c(O)c6c5O)CC4[C@H](OC)C(=O)C(C)=O)OC(C)C3O)OC(C)C2O)OC1C (stereo not given in full) | -4.93% (active) | -18.8% (active) | -74.8% (active) |  | 3.16% (active) | 4.47% (active) | -14.3% (active) | 13% |
| COc1ccc(C2CC(c3ccccc3)=NN2C(=O)c2cc(OC)c(OC)c(OC)c2)cc1O (stereo not given) | 70.9% | 39.7% | -7.61% (active) |  | 20.3% | 13.8% | -1.27% (active) | 26.3% |
| O=S(=O)(N=C1C(Cl)=C(Cl)C(=NS(=O)(=O)c2ccccc2)C(Cl)=C1Cl)c1ccccc1 | 88.9% | 86.6% | 101% | 39.7% | 53.8% |  | 122% | 96.2% |
| O=c1cc(CNc2cc(F)cc(F)c2)c2ccc(I)cc2[nH]1 | 35.8% | 54.8% | -28.1% (active) |  | 21.9% | 26.4% | 64.6% | 24.1% |
| Nc1ccc(Br)cc1C(F)(F)F | 96.7% | 107% | 117% |  | 106% | 103% | 114% | 112% |
| COc1cc(/C=C/C(=O)N2CCN(C(=O)c3cc(OC)c(OC)c(OC)c3)CC2)ccc1OCCCOc1cc2c(cc1OC)C(=O)N1CCC[C@H]1C=N2 | 7.16% (active) | -55.9% (active) | -66.4% (active) |  | 7.86% (active) | 7.83% (active) | -39% (active) | -19.5% (active) |
| C=C1C(=O)O[C@H]2[C@H]1CC/C(COC(=O)C(=O)c1c[nH]c3ccc(Cl)cc13)=C\CC[C@@]1(C)O[C@@H]21 | -44.9% (active) | -87.2% (active) | -96.4% (active) |  | -32.5% (active) | -99.6% (active) | -75.9% (active) | -72.8% (active) |
| COc1ccc(/C=N/NC(=O)Cn2c(-c3ccc(S(C)(=O)=O)cc3)nc3ccccc32)cc1 | 102% | 103% | 97.8% |  | 88.6% | 91.7% | 95.7% | 104% |
| CCOC(=O)C#Cc1c(C(=O)OCC)nnn1[C@@H]1O[C@H](COC)[C@@H](OC)[C@H]1OC | 15.2% | 98.7% | 98.7% |  | 8.52% (active) | 84% | 128% | 105% |
| COCCn1cc(-c2nc(-c3c[nH]c4ncccc34)cs2)c2ccccc21 | 4.79% (active) | 43.2% | 7.74% (active) |  | 9.03% (active) | 66.5% | 34.4% | 16.4% |
| O=C(c1cccc(N2CCOCC2)n1)c1c[nH]c2ccccc12 | 70.7% | 117% | 99.7% |  | 66% | 97.7% | 113% | 90.5% |
| COc1ccc(C/C(C)=C(\c2ccc(Cl)cc2)c2ccc(OCCCN(C)C)cc2)cc1 | 62.1% | 91.3% | 82.6% |  | 16.2% | 60.3% | 47.1% | 68.6% |
